In PubChem BioAssay (EPA / NIEHS):
Inconclusive results are not listed. Activity calls are given as the source filed them. Rule for the calls, unless noted: active = hit-call score of the fitted dose curve at least 0.9, where 1 is the maximum; inactive = score below 0.9.

Assays:
[1] = BSK_3C_SRB: Viability Assessment in the BioMAP Diversity Plus: 3C Assay (AID 2283023); conditions: primary human endothelial cells (HUVEC);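 note: fitted both ways against DMSO so a hit may be signal rise or drop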
In short: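 Cytotoxicity readout in parallel HUVEC 3C cultures: after 24 h compound exposure, cells fixed with 10% TCA, stained with 0.1% SRB and read at 560 nm. Gain or loss relative to DMSO fitted.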

[2] = read-out: Matrix Metallopeptidase 1 (MMP1), MMP1 (gene 4312); experiment: BSK_BE3C_MMP1: BioMAP Diversity Plus: BE3C Assay for Matrix Metallopeptidase 1 (MMP1) Biomarker Activity (AID 2283024); conditions: primary human bronchial epithelial cells; actives raise or lower the signal
In short: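 MMP1 signal, measured by ELISA after a 24 h chemical exposure of human primary bronchial epithelial cells, is analysed with bidirectional fitting using DMSO as negative control.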

[3] = BSK_3C_Vis: BioMAP Diversity Plus: 3C Assay for Morphology Visualization (AID 2283025); conditions: primary human endothelial cells (HUVEC);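 note: fitted both ways so gain or loss versus DMSO counts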
In short: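 Morphology read by light microscopy serves as a background control for the multiplexed 3C assay in human umbilical vein endothelial cells, taken 24 h after dosing, with DMSO as the negative control and bidirectional curve fitting.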

[4] = read-out: Pselectin, SELP (gene 6403); experiment: BSK_4H_Pselectin: BioMAP Diversity Plus: 4H Assay for Pselectin Biomarker Activity (AID 2283026); conditions: primary human endothelial cells (HUVEC); actives raise or lower the signal
In short: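 Endothelial primary cells (human umbilical vein) are dosed, incubated 24 h, and assayed for surface P-selectin by ELISA; responses in either direction are fitted relative to the DMSO negative control.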

[5] = BSK_4H_SRB: Viability Assessment in the BioMAP Diversity Plus: 4H Assay (AID 2283027); conditions: primary human endothelial cells (HUVEC);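 note: cells exposed to compound for 24 h before staining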;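 for AC50: curves fitted both ways versus DMSO so AC50 may be loss or gain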
In short: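 Cytotoxicity read-out in primary human endothelial cells: after 24 h compound exposure, cells were TCA-fixed (10%), stained with 0.1% SRB and absorbance taken at 560 nm. Values fitted in both directions relative to DMSO.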

[6] = BSK_BE3C_SRB: Viability Assessment in the BioMAP Diversity Plus: BE3C Assay (AID 2283028); conditions: primary human bronchial epithelial cells;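 for AC50: fitted both ways so AC50 may mark signal gain or loss versus DMSO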
In short: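 Cytotoxicity read-out: SRB (0.1%) staining of TCA-fixed (10%) human lung bronchial epithelial cells, absorbance 560 nm, 24 h post-dosing. Curves fitted both directions relative to DMSO.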

[7] = read-out: Thrombomodulin, THBD (gene 7056); experiment: BSK_3C_Thrombomodulin: BioMAP Diversity Plus: 3C Assay for Thrombomodulin Biomarker Activity (AID 2283029); conditions: primary human endothelial cells (HUVEC); actives raise or lower the signal
In short: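 Endothelial cells from umbilical vein are dosed with test chemical and incubated 24 h. Thrombomodulin is then quantified by ELISA, with DMSO serving as negative control and activity baseline.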

[8] = read-out: Urokinase-type plasminogen activator receptor (uPAR), PLAUR (gene 5329); experiment: BSK_4H_uPAR: BioMAP Diversity Plus: 4H Assay for Urokinase-type plasminogen activator receptor (uPAR) Biomarker Activity (AID 2283030); conditions: primary human endothelial cells (HUVEC); actives raise or lower the signal
In short: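 uPAR level read by ELISA on HUVEC cultures (BioMAP 4H) 24 h post-dosing, analyzed for gain or loss relative to DMSO. Parallel SRB staining assessed overt cytotoxicity.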

[9] = read-out: Vascular endothelial growth factor receptor 2 (Homo sapiens) (UniProt P35968); experiment: BSK_4H_VEGFRII: BioMAP Diversity Plus: 4H Assay for Vascular endothelial growth factor receptor 2 (VEGFR2) Biomarker Activity (AID 2283031); conditions: primary human endothelial cells (HUVEC); actives raise or lower the signal;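 for AC50: cell-surface VEGFR2 protein level quantified by ELISA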
In short: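 Measured by ELISA after 24 h of compound treatment: VEGFR2 on primary human umbilical vein endothelial cells, fitted in both directions relative to DMSO. Parallel cultures received SRB staining (560 nm) for overt cytotoxicity.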

[10] = read-out: Human Leukocyte Antigen - DR isotype (HLADR), HLA-DRA (gene 3122); experiment: BSK_BE3C_HLADR: BioMAP Diversity Plus: BE3C Assay for Human Leukocyte Antigen - DR isotype (HLADR) Biomarker Activity (AID 2283032); conditions: primary human bronchial epithelial cells; actives raise or lower the signal
In short: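 Chemicals are dosed onto BE3C bronchial epithelial cultures of human origin and left 24 h. HLA-DR is then measured by ELISA, and the endpoint is fitted in both directions using DMSO as the activity baseline.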

[11] = read-out: Vascular cell adhesion molecule 1 (VCAM1), VCAM1 (gene 7412); experiment: BSK_4H_VCAM1: BioMAP Diversity Plus: 4H Assay for Vascular cell adhesion molecule 1 (VCAM1) Biomarker Activity (AID 2283033); conditions: primary human endothelial cells (HUVEC); actives raise or lower the signal
In short: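 Chemicals are added to primary human umbilical vein endothelial cells. After 24 h, VCAM-1 levels are measured by ELISA. Values come from bidirectional fitting referenced to DMSO.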

[12] = read-out: Interferon-gamma inducible Protein 10 (IP10), CXCL10 (gene 3627); experiment: BSK_BE3C_IP10: BioMAP Diversity Plus: BE3C Assay for Interferon-gamma inducible Protein 10 (IP10) Biomarker Activity (AID 2283034); conditions: primary human bronchial epithelial cells; actives raise or lower the signal
In short: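 IP-10 quantified by ELISA serves as the endpoint. Cells: primary human bronchial epithelium, read 24 h after compound addition. Activity is derived by bidirectional fitting with DMSO as negative control.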

[13] = read-out: Monokine induced gamma interferon (MIG), CXCL9 (gene 4283); experiment: BSK_BE3C_MIG: BioMAP Diversity Plus: BE3C Assay for Monokine induced gamma interferon (MIG) Biomarker Activity (AID 2283035); conditions: primary human bronchial epithelial cells; actives raise or lower the signal
In short: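 ELISA quantified MIG after 24 h exposure of primary bronchial epithelial cultures, analysed in both directions relative to DMSO. Cytotoxicity tracked in parallel cultures by sulforhodamine B staining.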

[14] = read-out: Transforming growth factor beta 1 (TGFb1), TGFB1 (gene 7040); experiment: BSK_BE3C_TGFb1: BioMAP Diversity Plus: BE3C Assay for Transforming growth factor beta 1 (TGFb1) Biomarker Activity (AID 2283036;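 note: TGF-b1 protein level measured by ELISA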); conditions: primary human bronchial epithelial cells; actives raise or lower the signal
In short: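 Bronchial epithelial primary cells are treated with test chemical, then TGF-b1 is quantified by ELISA after 24 hours. Values derive from bidirectional fitting against DMSO, with cytotoxicity checked by SRB staining in parallel cultures.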

[15] = read-out: Plasminogen activator inhibitor-1 (PAI1), SERPINE1 (gene 5054); experiment: BSK_BE3C_PAI1: BioMAP Diversity Plus: BE3C Assay for Plasminogen activator inhibitor-1 (PAI1) Biomarker Activity (AID 2283037); conditions: primary human bronchial epithelial cells; actives raise or lower the signal
In short: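 Values derive from bidirectional fitting against DMSO baseline of PAI-1 levels, measured by ELISA in human bronchial epithelial cells 24 h after compound addition.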

[16] = read-out: urokinase plasminogen activator (uPA), PLAU (gene 5328); experiment: BSK_BE3C_uPA: BioMAP Diversity Plus: BE3C Assay for urokinase plasminogen activator (uPA) Biomarker Activity (AID 2283038); conditions: primary human bronchial epithelial cells; actives raise or lower the signal
In short: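 ELISA for uPA on human primary bronchial epithelial cultures 24 h post-treatment, gain or loss against DMSO. Parallel SRB staining (0.1% after 10% TCA fixation, 560 nm) assessed overt cytotoxicity.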

[17] = read-out: Interleukin-6 (IL6), IL6 (gene 3569); experiment: BSK_CASM3C_IL6: BioMAP Diversity Plus: CASM3C Assay for Interleukin-6 (IL6) Biomarker Activity for (AID 2283040); conditions: primary human coronary artery smooth muscle cells; actives raise or lower the signal
[18] = read-out: Tissue plasminogen activator (tPA), PLAT (gene 5327); experiment: BSK_BE3C_tPA: BioMAP Diversity Plus: BE3C Assay for Tissue plasminogen activator (tPA) Biomarker Activity (AID 2283041); conditions: primary human bronchial epithelial cells; actives raise or lower the signal
In short: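 Gain- or loss-of-signal in tPA, measured by ELISA, derived by bidirectional fitting against DMSO. Cells: human primary bronchial epithelial; read at 24 h after chemical dosing.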

[19] = target: human Vitamin D Receptor (VDR), VDR (gene 7421) (UniProt P11473); experiment: ATG_VDR_TRANS: Attagene TRANS-FACTORIAL HepG2 Assay for human Vitamin D Receptor (VDR) (AID 2283022; active = hit-call score of the fitted dose curve at least 0.9, where 1 is the maximum)
In short: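 Transactivation by an exogenous VDR-Gal4 chimera in transiently transfected HepG2 cells was measured as reporter transcript level 24 hours after chemical treatment. RT-PCR products were analysed by capillary electrophoresis and fitted in the positive direction relative to DMSO.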

Measured: AC50

Sequence of human Vitamin D Receptor (VDR), VDR (gene 7421) (P11473 whole entry, looked up, the tested form may be a part): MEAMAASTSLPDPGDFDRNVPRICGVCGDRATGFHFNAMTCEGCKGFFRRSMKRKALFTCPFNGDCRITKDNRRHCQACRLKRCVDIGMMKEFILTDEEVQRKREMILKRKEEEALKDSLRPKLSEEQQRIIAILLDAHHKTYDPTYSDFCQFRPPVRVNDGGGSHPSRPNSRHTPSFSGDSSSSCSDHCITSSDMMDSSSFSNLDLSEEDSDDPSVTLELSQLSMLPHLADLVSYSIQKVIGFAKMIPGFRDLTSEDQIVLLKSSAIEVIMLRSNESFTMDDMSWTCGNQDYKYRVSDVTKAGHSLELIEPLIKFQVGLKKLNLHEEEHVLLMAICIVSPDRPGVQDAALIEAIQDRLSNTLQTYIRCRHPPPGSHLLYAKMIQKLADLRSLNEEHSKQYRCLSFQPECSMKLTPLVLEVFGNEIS

CCCCC/C=C/C=C/C=O
active: [1] 31.1 µM | [3] 37.4 µM | [4] 27.1 µM | [5] 30.5 µM | [6] 30.3 µM | [8] 35.6 µM | [9] 20 µM | [10] 20 µM | [11] 33.3 µM | [12] 28.4 µM | [13] 34.3 µM | [16] 31.3 µM
inactive: [2] | [7] | [14] | [15] | [17] | [18]

CCCCC(CC)COCCC#N (stereo not drawn)
inactive: [19] | [1] | [2] | [3] | [4] | [5] | [6] | [8] | [9] | [10] | [11] | [12] | [13] | [14] | [15] | [16] | [17] | [18]

CC1COc2ccccc2N1C(=O)C(Cl)Cl (stereo not drawn)
active: [1] 7.57 µM | [3] 5.21 µM | [4] 4.69 µM | [5] 2.79 µM | [10] 7.78 µM | [11] 8.19 µM | [12] 12.2 µM | [15] 3.97 µM | [16] 0.016 µM | [17] 8.9 µM | [18] 3.04 µM
inactive: [19] | [6] | [8] | [9] | [13] | [14]
